Results filed as inconclusive are left out. Calls of active or inactive are those of the source. The call rests on the fitted dose curve; in most records, active means well fitted cell-killing curve with a large enough effect in the repeat runs; inconclusive means weak or mixed curves, or effect the other way; inactive means flat fitted curve, though single readings scatter.
experiment: Caspase-3/7 induction in HepG2 cells by small molecules, qHTS cell viability counter screen (AID 1346981); conditions: CellTiter-Fluor fluorescence, 17 h; series mostly up to 92.4 µM; activity change, negative = cytotoxicity: at the top concentration; further: nearly all actives have a fitted effect of over 30% in size
Description: U.S. Tox21 Program National Center for Advancing Translational Sciences [NCATS] NIH Chemical Genomics Center [NCGC] U.S. Environmental Protection Agency [EPA] National Institutes of Environmental Health Sciences [NIEHS] National Toxicology Program [NTP] U.S. Food and Drug Administration [FDA] Tox21 Assay Overview: Apoptosis is a process of programmed cell death and plays a central role in the development of multicellular organisms. It is a highly regulated process and induces cell death by activating caspases, which are the members of cysteine aspartic acid-specific protease (caspase) family. Caspases involved in apoptosis are classified by their mechanism of action as initiator caspases (caspase-2, -8, -9 and -10) and executioner caspases (caspase-3, -6, and -7). Inhibition of apoptosis results in number of cancers, autoimmune diseases, inflammatory diseases and viral infection. To identify small molecule compounds that induce apoptosis, a homogeneous, luminescent Caspase-Glo 3/7 assay was used. Wild type HepG2 cells were used to screen Tox21 libraries for identifying caspase-3/7 activity inducers. Also cytotoxicity of the compounds was tested in parallel by measuring the cell viability using CellTiter-Fluor assay system in the same wells.
Tox21 Assay Protocol Summary: HepG2 cells were dispensed at 2,000 per well in 5uL of culture medium into white solid bottom 1536-well plates (Corning Life Sciences, Corning, NY) using a Multidrop Combi (Thermo Scientific, Waltham, MA) dispenser. The assay plates were incubated at 37 C and 5% CO2 for 5hr, and then 23nL of compounds dissolved in DMSO and positive control were transferred using a Pintool station ([…], San Diego, CA). The assay plates were incubated at 37C and 5% CO2 for 17hr. For cytotoxicity read, after 16hr incubation at 37C, 1uL CellTiter-Fluor reagent (Promega Corporation, Madison, WI) was added to each well of the assay plates using Flying Reagent Dispenser (FRD, Aurora Discovery, San Diego, CA). After 1hr incubation at 37C and 5% CO2, the fluorescence signal was quantified using a ViewLux plate reader (PerkinElmer, Shelton, CT).
On the % scale 0 is the no-effect control and ±100 the full control effect; potency means the concentration at half of the fitted maximal effect.

Question: For `CC(C)NC(=O)c1ccccc1N`, which “activity change, negative = cytotoxicity” value is on record?
Answer: 9.15% (inactive)

Question: Which “activity change, negative = cytotoxicity” value does the source give for `Nc1ncnc2c1ncn2[C@@H]1O[C@H](CO)[C@@H](O)[C@H]1O` here?
Answer: 2.27% [at 42.5 µM] (inactive)

Question: For `C1=COCCC1`, which “activity change, negative = cytotoxicity” value is on record?
Answer: -0.883% (inactive)

Question: For `O=S(=O)(O)c1cc(Cl)c(Cl)cc1Cl`, which “activity change, negative = cytotoxicity” value is on record?
Answer: 4.48% (inactive)

Question: Which “activity change, negative = cytotoxicity” value does the source give for `CCCc1ccc(OC)cc1` here?
Answer: 7.51% (inactive)

Question: Which “activity change, negative = cytotoxicity” value does the source give for `CO[C@@H]1COCC[C@@H]1N[C@@H]1CC[C@@](C(=O)N2CCc3ncc(C(F)(F)F)cc3C2)(C(C)C)C1` here?
Answer: -1.73% (inactive)

Question: For `CCCCCCCCCCCCCCCCC(=O)O`, which “activity change, negative = cytotoxicity” value is on record?
Answer: 0.436% [at 42.5 µM] (inactive)

Question: Which Potency does the source give for `CCOc1cc(OCC)c(C(C)=O)cc1OCC` here?
Answer: 42.5 µM (active)

Question: Which “activity change, negative = cytotoxicity” value does the source give for `CCCN(C1CCN(C(=O)C2CCNCC2)CC1)[C@@H]1CCc2ccc(OC)cc2C1` here?
Answer: -1.73% (inactive)

Question: With `CCC(=O)O[C@]1(C(=O)COC)[C@@H](C)C[C@H]2[C@@H]3CCC4=CC(=O)C=C[C@]4(C)C3(F)[C@@H](O)C[C@@]21C` (stereo not given in full) as the compound, how does the “activity change, negative = cytotoxicity” value read?
Answer: 0.44% [at 42.5 µM] (inactive)

Question: With `O=C(O)c1cc(C(=O)O)c(C(=O)O)cc1C(=O)O` as the compound, how does the “activity change, negative = cytotoxicity” value read?
Answer: -2.33% (inactive)

Question: With `CC(=O)S[C@H](C(=O)N[C@H]1Cc2ccccc2[C@H]2CCC[C@@H](C(=O)O)N2C1=O)C(C)C` as the compound, how does the “activity change, negative = cytotoxicity” value read?
Answer: -0.449% (inactive)

Question: With `C(/C=C/C=C/Nc1ccccc1)=Nc1ccccc1` as the compound, how does the “activity change, negative = cytotoxicity” value read?
Answer: 8.68% (inactive)

Question: For `COC(=O)c1cc(Cl)ccc1[N+](=O)[O-]`, which “activity change, negative = cytotoxicity” value is on record?
Answer: -0.926% (inactive)

Question: With `CC(=O)OCC(=O)[C@@]1(O)CC[C@H]2[C@@H]3CCC4=CC(=O)C=C[C@]4(C)[C@@]3(F)[C@@H](O)C[C@@]21C` as the compound, how does the “activity change, negative = cytotoxicity” value read?
Answer: 10.9% [at 42.5 µM] (inactive)

Question: Which “activity change, negative = cytotoxicity” value does the source give for `O=c1c2ccccc2oc2ccccc12` here?
Answer: -0.313% (inactive)

Question: With `C=C(C)C(=O)OCCCCCCCCCCOC(=O)C(=C)C` as the compound, how does the “activity change, negative = cytotoxicity” value read?
Answer: -3.01% (inactive)

Question: Which “activity change, negative = cytotoxicity” value does the source give for `c1ccc(CCNc2nc(-c3ccccc3)cs2)cc1` here?
Answer: 4.53% [at 42.5 µM] (inactive)

Question: Which “activity change, negative = cytotoxicity” value does the source give for `Oc1ccc(Oc2ccccc2)cc1` here?
Answer: -0.8% (inactive)

Question: With `CC(CCl)OC(C)CCl` (stereo not given) as the compound, how does the “activity change, negative = cytotoxicity” value read?
Answer: 3.46% (inactive)

Question: Which “activity change, negative = cytotoxicity” value does the source give for `Nc1nc(Cl)nc2c1ncn2[C@H]1C[C@H](O)[C@@H](CO)O1` here?
Answer: 0.453% (inactive)

Question: For `CC(C)Cc1nccs1`, which “activity change, negative = cytotoxicity” value is on record?
Answer: -0.547% (inactive)

Question: With `CCC(C)CCCC(C)(C)O` (stereo not given) as the compound, how does the “activity change, negative = cytotoxicity” value read?
Answer: 2.49% (inactive)

Question: Which “activity change, negative = cytotoxicity” value does the source give for `CC(C)Oc1ccccc1O` here?
Answer: 1.72% (inactive)

Question: Which “activity change, negative = cytotoxicity” value does the source give for `COc1cc(CNC(=O)CCCC/C=C/C(C)C)ccc1O` here?
Answer: 8.38% (inactive)

Question: With `CC1(C)[C@@H]2CC[C@]3(C2)[C@@H]1C(=O)CCC3(C)C` as the compound, how does the “activity change, negative = cytotoxicity” value read?
Answer: -0.205% (inactive)

Question: Which “activity change, negative = cytotoxicity” value does the source give for `Cc1cc(N)n(-c2ccccc2)n1` here?
Answer: -1.88% (inactive)

Question: For `SCCOCCOCCS`, which “activity change, negative = cytotoxicity” value is on record?
Answer: 10.3% (inactive)

Question: With `OCCc1ccncc1` as the compound, how does the “activity change, negative = cytotoxicity” value read?
Answer: 0.779% (inactive)

Question: For `CCOc1ccccc1O`, which “activity change, negative = cytotoxicity” value is on record?
Answer: 2.92% (inactive)

Question: For `Sc1nc(S)nc(S)n1`, which “activity change, negative = cytotoxicity” value is on record?
Answer: 6.32% [at 42.5 µM] (inactive)

Question: For `CCCCCCCCCCCCSC#N`, which “activity change, negative = cytotoxicity” value is on record?
Answer: 0.924% (inactive)

Question: Which “activity change, negative = cytotoxicity” value does the source give for `CC[C@H](NC(C)C)[C@H](O)c1ccc(O)c2[nH]c(=O)ccc12` here?
Answer: -0.468% [at 42.5 µM] (inactive)

Question: For `CCCc1nc(C)c2c(=O)[nH]c(-c3cc(S(=O)(=O)N4CCN(CC)CC4)ccc3OCC)nn12`, which “activity change, negative = cytotoxicity” value is on record?
Answer: -0.701% [at 42.5 µM] (inactive)

Question: With `CCCC1CCCC(=O)O1` (stereo not given) as the compound, how does the “activity change, negative = cytotoxicity” value read?
Answer: 4.68% (inactive)

Question: For `NC(=O)c1ccccc1C(N)=O`, which “activity change, negative = cytotoxicity” value is on record?
Answer: 3.65% (inactive)

Question: For `CCN(CCCCOC(=O)c1ccc(OC)c(OC)c1)C(C)Cc1ccc(OC)cc1` (stereo not given), which “activity change, negative = cytotoxicity” value is on record?
Answer: -1.18% [at 42.5 µM] (inactive)

Question: For `[O-][n+]1ccc(Cl)cc1`, which “activity change, negative = cytotoxicity” value is on record?
Answer: 0.284% (inactive)

Question: With `O=C1c2ccccc2C(=O)C1c1ccc2cc(S(=O)(=O)O)cc(S(=O)(=O)O)c2n1` as the compound, how does the Potency read?
Answer: 33.1 µM (active)

Question: For `CCCCCCCCOCCCN`, which “activity change, negative = cytotoxicity” value is on record?
Answer: 0.365% (inactive)
